Assay results from PubChem BioAssay AID743314 (Broad Institute, 2014).
Potency and affinity values are given separately. Inconclusive results are not listed. Active and inactive are the calls of the source.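 Rule for the calls: active = fitted half-maximal concentration no higher than twice the top tested dose, in every repeat run; inconclusive = repeat runs disagree, poor fit, or flat partial inhibition; inactive = the rest.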

Target: Endoplasmic reticulum aminopeptidase 1 (Homo sapiens) (UniProt Q9NZ08)
Assay: ERAP1 aminopeptidase inhibitors, dose response, biochemical, cherry-pick, set 2, plate reader (AID 743314)
Conditions: Recombinant ERAP1, Leu-AMC fluorescence, 60 min; series mostly up to 11 µM

Sequence of Endoplasmic reticulum aminopeptidase 1 (Homo sapiens) (Q9NZ08 whole entry, looked up): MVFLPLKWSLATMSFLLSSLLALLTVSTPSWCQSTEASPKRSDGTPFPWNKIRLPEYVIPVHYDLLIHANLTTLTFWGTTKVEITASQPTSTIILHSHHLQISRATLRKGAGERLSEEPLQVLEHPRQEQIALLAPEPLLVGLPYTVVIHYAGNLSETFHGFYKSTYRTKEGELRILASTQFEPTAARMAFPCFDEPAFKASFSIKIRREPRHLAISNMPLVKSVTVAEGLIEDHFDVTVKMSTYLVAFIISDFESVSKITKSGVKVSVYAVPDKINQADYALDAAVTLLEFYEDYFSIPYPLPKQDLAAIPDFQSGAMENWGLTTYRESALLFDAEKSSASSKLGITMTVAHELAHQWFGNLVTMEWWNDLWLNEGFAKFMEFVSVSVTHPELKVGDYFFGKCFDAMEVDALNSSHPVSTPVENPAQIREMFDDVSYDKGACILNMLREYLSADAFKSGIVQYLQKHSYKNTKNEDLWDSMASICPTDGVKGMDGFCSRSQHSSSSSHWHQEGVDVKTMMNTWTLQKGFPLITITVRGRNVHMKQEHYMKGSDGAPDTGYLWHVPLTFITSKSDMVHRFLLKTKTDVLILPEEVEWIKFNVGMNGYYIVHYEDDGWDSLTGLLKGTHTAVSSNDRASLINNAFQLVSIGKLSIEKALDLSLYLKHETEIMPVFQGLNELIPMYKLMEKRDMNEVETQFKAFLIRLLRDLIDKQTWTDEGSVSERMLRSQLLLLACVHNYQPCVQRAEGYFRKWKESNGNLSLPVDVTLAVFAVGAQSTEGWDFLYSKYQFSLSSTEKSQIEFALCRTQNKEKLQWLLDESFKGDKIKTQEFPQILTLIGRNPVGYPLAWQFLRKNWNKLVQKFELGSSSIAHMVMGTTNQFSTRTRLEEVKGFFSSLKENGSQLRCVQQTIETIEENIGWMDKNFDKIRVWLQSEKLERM

outcome, inactive:
COc1ccc(C(=O)NCc2nnc(SCC(=O)NC3CCCCC3)n2C)cc1, CCN(Cc1ccc(OC)c(F)c1)C(=O)C1CCCO1 (stereo not drawn), COc1ccc(CCC(=O)NC2CCCc3ccccc32)cc1OC (stereo not drawn)
